MsrA act: bovine methionine sulfoxide reductase A activation; purified bovine MsrA, absorbance read-out; activation, % at 10.6 µM; hit rate 0.3% among 360,000; AID 602163; in the data active means activation above about 7.5%;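 further: 0% = vehicle and 100% = reference activator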
Mot1-301 SUMO: blocks SUMOylation pathway, rescuing yeast Mot1-301 growth | S. cerevisiae Mot1-301 growth rescue, ATP luminescence, 38.5C; percent above DMSO median, 100 means doubled | growth rescue, % at 18.8 µM | hit rate 1% among 320,000 | AID 2716;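 active means every valid replicate shows activation above 250% relative to neutral control wells; inactive means the rest, any valid replicate at or below 250%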;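 further: OY570 slx delta 5 strain wells were the positive control but not used for scaling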
PKA-R1A act: PKA-R1A complex activation. hit rate 0.083% among 340,000. activation, % at 11.4 µM. PKA-R1A dissociation, Cy5-IP20 fluorescence polarization; scaled: DMSO 0%, 113 µM cGMP 100%. P00514+P68181;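 active means percent activation above the mean of all tested compounds plus 3 SD, cut at about 19% in these data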;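 further: higher means more PKAc released from R1A so a rise in polarization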
MsrA inhibitor: bovine MsrA inhibition; purified bovine MsrA, absorbance read-out; inhibition, % at 15.5 µM; hit rate 0.75% among 360,000; AID 651718; in the data active means inhibition above about 4.5%;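 further: 0% = vehicle wells with enzyme and 100% = reference inhibitor wells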
PKA-R2B act: PKA-R2B complex activation; P22694+P31323; PKA-R2B holoenzyme dissociation, Cy5-IP20 fluorescence polarization; R2B truncated from residue 108, S112A mutant; 0% DMSO only, 100% 113 µM cGMP; activation, % at 11.4 µM; hit rate 0.079% among 340,000; AID 504700;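 active means activation above a cutoff set at the mean over all compounds plus 3 SD, cut at about 18% in these data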;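 further: higher means more holoenzyme dissociation and a rise in polarization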
Target sequence (P31323 whole entry, looked up, other chains not shown, the tested form may be a part): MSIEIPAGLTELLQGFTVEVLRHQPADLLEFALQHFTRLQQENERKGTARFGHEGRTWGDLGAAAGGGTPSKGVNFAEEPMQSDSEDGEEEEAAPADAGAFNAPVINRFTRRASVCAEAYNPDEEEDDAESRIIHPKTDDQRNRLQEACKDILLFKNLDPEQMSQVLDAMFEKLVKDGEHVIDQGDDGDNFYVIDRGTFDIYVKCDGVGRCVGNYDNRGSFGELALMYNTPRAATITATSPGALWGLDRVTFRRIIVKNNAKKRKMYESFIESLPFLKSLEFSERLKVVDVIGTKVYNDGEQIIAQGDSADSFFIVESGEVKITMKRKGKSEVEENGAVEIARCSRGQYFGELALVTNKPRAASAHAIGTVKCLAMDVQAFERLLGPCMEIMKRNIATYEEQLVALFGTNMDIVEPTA
Yeast Mot1 SUMO: inhibits SUMO pathway, affecting Mot1-301 yeast growth. growth activity, percent, % at 42 µM. shares compounds with Mot1-301 SUMO. S. cerevisiae Mot1-301 galactose growth, ATP luminescence, 24 h; -100 = growth of slx-deleted rescue strain. 2,300 tested, under 10 active;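 active means Signal drops as the depositor expects, and the fitted half-maximal dose is no more than ten times the top valid tested dose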;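 further: more negative values mean stronger growth rescue toward the control strain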
The depositor's hits bear a star; · = no result given; + = active, no number; [ ] = another dose, or the depositor's remark. Sampled rows, rich in hits. Any-hit rate of the full collection: about 2%.

SMILES	MsrA act	Mot1-301 SUMO	PKA-R1A act	MsrA inhibitor	PKA-R2B act	Yeast Mot1 SUMO
CCCCCC(=O)NNC1=NCC(Cc2cccc(Cl)c2)S1 (stereo unspecified)	-4	734*	-3	2	10	1
COC(=O)[C@@]12C[C@@H](CC(=O)NCCc3ccccc3OC)C(=O)N(CCc3ccc(OC)c(OC)c3)C1=CCC(C)(C)C2	·	·	·	1	·	·
CC(=O)N1CCN(CC(C)(C)NS(=O)(=O)c2ccccc2)CC1	-7	41	-1	1	-4	·
CC1(C)Oc2ccc3ccc(=O)oc3c2/C(=C/Nc2cccc(O)c2)C1=O	-9	15	·	1	·	·
O=C(O)CCC(NC(=O)c1ccc(Cl)cc1)C(=O)O (stereo unspecified)	-4	+	-1	0	-2	0
COC(=O)c1cc(NC(=O)CC2NCCNC2=O)cc(C(=O)OC)c1 (stereo unspecified)	-2	-4	-7	0	-15	·
O=C(CN1c2ccccc2Sc2ccccc21)N/N=C/c1ccc(Cl)cc1Cl	-4	453*	-5	0	6	1[21 µM]
Oc1c(Br)cc(Br)cc1/C=N/n1c(-c2ccccc2)n[nH]c1=S	-1	644*	14	0	8	-2
O=S(=O)(NCCN1CCCC1)c1cccc2cccnc12	-1	815*	0	-1	-8	0
COc1ccc(S(=O)(=O)n2nc(-c3ccc(Cl)cc3)cc2N)cc1OC	-5	388*	-10	0	3	0
Cc1sc(NC(=O)c2ccc(Br)s2)c(C(N)=O)c1C	-5	408*	3	1	-7	-2
CCCCCCCCN1C(=O)[C@H](CC(=O)NCc2cccc(C(F)(F)F)c2)C[C@@]2(C(=O)OC)CCCCC=C12	0	·	·	0	·	·
Cc1ccc(S(=O)(=O)NCCC(=O)NC2CCCCCC2)cc1	-8	·	-5	-1	-4	·
Cc1ccnc(NC(=O)Cc2ccc(-c3ccccc3)cc2)c1	-3	2	-2	0	-5	·
CC(NC(=O)OCc1ccccc1)C(=O)N1CC(O)CC1C(=O)O (stereo unspecified)	-3	451*	-8	1	6	1[21 µM]
Cc1ccccc1C(=O)NC1CCCCN(C)C1=O (stereo unspecified)	·	·	·	0	·	·
O=C1c2cc(N3CCCC3)c([N+](=O)[O-])cc2C(=O)N1c1ccccc1	-2	377*	-1	0	-7	1
COc1ccc2c(CC(=O)Nc3ccccc3OC)coc2c1	-3	-1	-6	-1	-10	·
COc1ccccc1CNc1nc(NCCN2CCNC2=O)c2sccc2n1	-1	·	·	-1	·	·
O=C1CN(C(=O)c2c(F)cccc2F)C(c2ccc(F)cc2)c2cc(F)ccc2N1 (stereo unspecified)	-2	677*	6	0	-1	-1
CC(CN1CCCCCC1)C(=O)NN (stereo unspecified)	-6	674*	-7	-1	0	1
Cc1ccc(S(=O)(=O)/N=C(/Nc2ccc([N+](=O)[O-])cc2[N+](=O)[O-])c2ccccc2)cc1	-1	415*	-5	3	-10	-1
Brc1ccc2nc(-c3ccc(CN4CCC(c5nc6ccccc6[nH]5)CC4)cc3)c(-c3ccccc3)nc2c1	·	·	·	2	·	·
Cc1ccccc1CSc1n[nH]c(NS(=O)(=O)c2ccccc2)n1	-1	+	-3	0	7	0[21 µM]
CCn1c(SCc2nc3ccccc3[nH]2)nnc1-c1cccnc1	-4	635*	-1	0	6	0
SMILES	MsrA act	Mot1-301 SUMO	PKA-R1A act	MsrA inhibitor	PKA-R2B act	Yeast Mot1 SUMO
C#CCNC[C@@H]1CSCCS(=O)(=O)N1	·	·	·	3	·	·
O=C(NCc1ccccn1)C1CC(c2ccc(Cl)c(Cl)c2)=NO1 (stereo unspecified)	-11	+	-10	1	-6	0
COc1ccc(OC)c(NC(=O)CNC(=O)Cn2ccc3ccccc3c2=O)c1	-1	503*	2	1	2	0
CC(C)C(O)(C(=O)NNc1ccccc1)C(C)C	-3	583*	-10	0	-1	1
Cc1cc2c(nc1C)CCCN2S(=O)(=O)c1ccc(F)cc1	·	·	·	0	·	·
Cc1c(N=Cc2cc(Br)cc(Br)c2O)cccc1C(=O)O	-6	919*	6	-1	-4	0
Cc1cc(C)cc(-n2c(C)cc(/C=N/NC(=O)c3ccncc3)c2C)c1	-7	154	-7	2	-10	·
c1ccc(CNc2ccc3ccccc3n2)nc1	-3	365*	2	2	-2	-2
N#C/C(=C\Nc1ccc2c(c1)OCCO2)c1nc2ccccc2[nH]1	-4	935*	4	4	6	-1
CCOC(=O)C1CCCN(C(=O)c2cc(-c3ccc(F)cc3)nc3ccccc23)C1 (stereo unspecified)	-10	463*	-9	0	-8	0
COC(=O)C1=C(C)N(Cc2ccccc2)C(=S)NC1c1ccc(Br)cc1 (stereo unspecified)	·	·	·	1	·	·
CS(=O)(=O)N(CC(=O)N1CCCCCC1)Cc1ccc(Cl)cc1	-3	589*	1	2	4	0
O=C(NNc1ncnc2c1cnn2-c1cccc(Cl)c1)c1ccco1	-3	7	5	1	2	·
COc1ccccc1-c1ccc([C@@H]2C[C@H]3[C@H](CON3C)CN2CC2CCCCC2)cc1	·	·	·	1	·	·
Cc1cccc(C)c1-n1nnnc1-c1nc2cc3ccccc3cc2[nH]c1=O	-1	·	·	1	·	·
C[C@@H]1NS(=O)(=O)c2c(F)cccc2O[C@@H]1c1ccccc1	·	·	·	0	·	·
O=C(O)C1C2CCC(O2)C1C(=O)Nc1ccc(Cl)cc1F (stereo unspecified)	-2	633*	3	-1	-11	·
O=S(=O)(NCCS(=O)(=O)N1CCN(c2ccccc2)CC1)c1ccccc1	-10	5	-4	0	0	·
CS(=O)(=O)N(CC(=O)NCCSCc1ccccc1)c1ccc2c(c1)OCO2	-5	+	-3	-1	-4	0
CN(C)c1ccc(C=NNC(=S)Nc2ccc(F)cc2)cc1	-9	·	-4	3	10	·
COc1ccc(-c2nc3c(c(SCC(=O)N4CCOCC4)n2)Cc2c(CO)cnc(C)c2O3)cc1	-5	380*	-1	2	7	0
O=C(Nc1ccc(F)cc1)C(c1cccc(F)c1)N1CCN(Cc2c(F)cccc2Cl)CC1 (stereo unspecified)	·	·	·	-1	·	·
CCCC(=O)NC(C)c1nc2ccccc2[nH]1 (stereo unspecified)	1	595*	3	0	-6	1

High-throughput results as filed in PubChem.
